Rab9 prom act: activators of Rab9 promoter. Huh7 Rab9 promoter-luciferase reporter, luminescence, 24 h. Potency, µM (highest dose often 9.22 µM), without a hit: top-dose activation, negative = inhibition, most hits filed as activators. 320,000 tested, 2.8% active. AID 485297; further: % of control where 0% means no effect; nearly all actives have a fitted effect of over 60% in size
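Luminescence read-out: Huh7 cells stably expressing Rab9-luciferase, treated 24 h with compound at 37 °C, then lysed with luciferase reagent for 10 min at ambient before reading.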
ELG1 genotox: inducers of genotoxicity in HEK293T ELG1-luciferase cells; 330,000 tested, 1.3% active; HEK293T ELG1-luciferase reporter, luminescence, 16 h; AID 504466; Potency, µM (doses to about 46 µM), without a hit: top-dose activity change, positive = activation, hits mostly activators; further: % of control where 0% means no effect; nearly all actives have a fitted effect of over 60% in size
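ELG1-luciferase HEK293T cells, 2,000/well; compound pinned in; 16 hr, 37 °C, 5% CO2; ONE-Glo, 30 min RT; luminescence on CCD imager.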
NPC1 prom act: NPC1 promoter activation; Huh7 NPC1 promoter luciferase reporter, 24 h; Potency, µM (titrated, usually from 9.22 µM), without a hit: top-dose activation, actives largely listed as activators; 320,000 tested, 2.4% active; further: % of control where 0% means no effect; nearly all actives have a fitted effect of over 60% in size
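In 1536-well qHTS, Huh7 cells harboring an NPC1 promoter–luciferase construct received compound for 24 h; activation was quantified by luminescence following luciferase reagent addition.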
uPA surface inh: blocks generation of uPA at the cell surface. AID 540303. cell surface uPA generation assay, qHTS. 330,000 tested, 0.31% active. Potency, µM (series often up to 38.3 µM), for the others: at the top dose activity change, negative = inhibition, hits mostly inhibitors; active means well fitted inhibition curve with a large enough effect; inconclusive means small, poorly fitted or top-dose-only effect; inactive means no such curve, though single readings can be large or run the other way; tested in mouse RAW 264.7 cells; further: on the % scale 0 is the no-effect control and ±100 the full control effect; nearly all actives have a fitted effect of over 55% in size
SMN2 splice up: increases expression of the SMN2 splice variant | 210,000 tested, 2.8% active | Potency, µM (top dose mostly 46.1 µM), for inactives: at the highest dose activity change, positive = activation, usual class: activators | AID 1458 | HEK293 SMN2-luciferase splicing reporter, luminescence, 30-36 h; further: % of control where 0% means no effect; nearly all actives have a fitted effect of over 55% in size
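qHTS luciferase splicing reporter: luminescence rises when SMN2 exon 7 is included in transfected HEK293 cells. Compound exposure lasted 30-36 h at 37C, with 4.5 mM final sodium butyrate as control, followed by a ONE-Glo read.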
FLuc counter: inhibits or activates purified firefly luciferase, miR-21 counter-screen | Potency, µM (highest dose often 57.5 µM), for inactives: at the top dose activity change, negative = inhibition, most hits filed as inhibitors | P08659 | AID 588342 | purified FLuc, Km substrates, luminescence inhibition | 360,000 tested, 6.9% active;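 further: plate controls were vehicle for no effect and reference inhibitor for full effect; nearly all actives have a fitted effect of over 55% in size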
Target sequence (P08659 whole entry, looked up): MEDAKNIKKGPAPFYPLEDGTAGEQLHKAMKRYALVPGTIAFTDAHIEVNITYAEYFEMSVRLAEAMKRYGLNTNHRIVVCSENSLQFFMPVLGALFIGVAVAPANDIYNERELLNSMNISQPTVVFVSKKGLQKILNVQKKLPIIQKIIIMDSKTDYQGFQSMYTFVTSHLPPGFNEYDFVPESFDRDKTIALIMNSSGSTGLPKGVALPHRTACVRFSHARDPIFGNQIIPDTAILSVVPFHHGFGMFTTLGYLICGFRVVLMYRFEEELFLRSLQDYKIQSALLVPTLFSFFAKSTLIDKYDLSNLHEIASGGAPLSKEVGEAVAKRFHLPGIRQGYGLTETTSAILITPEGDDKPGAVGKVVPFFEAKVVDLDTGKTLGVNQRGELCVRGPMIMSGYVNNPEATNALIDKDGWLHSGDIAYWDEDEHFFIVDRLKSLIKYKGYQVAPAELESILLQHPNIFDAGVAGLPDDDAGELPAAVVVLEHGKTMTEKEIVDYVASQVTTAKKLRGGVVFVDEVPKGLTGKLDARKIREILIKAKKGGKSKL
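Biochemical qHTS of compounds, final roughly 60 µM downward over six points, against 10 nM purified firefly luciferase using Km concentrations of substrates (10 uM D-luciferin, 10 uM ATP) in Tris acetate pH 7.5 buffer; luminescence output.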
* = called active by the depositor; ? = inconclusive; nt = no result given; [ ] = remark or other dose. Most compounds without a hit are left out; they make up all but 7.3% or so of the library. Unless noted, the call rests on the fitted dose curve; in most records, active means well fitted curve in the direction sought with a large enough effect; inconclusive means small, poorly fitted or top-dose-only effect, or another doubt; inactive means no such curve, though single readings can be large; an effect the other way counts as inactive or inconclusive. Potency means the concentration at half of the fitted maximal effect.

SMILES	Rab9 prom act	ELG1 genotox	NPC1 prom act	uPA surface inh	SMN2 splice up	FLuc counter
C=CCn1c(SCC(=O)NCC)nnc1-c1cc2c(s1)CCC(CC)C2 (configuration not stated)	22%	?	5%	-4%	?	12µM*
Oc1ccc(N2Cc3ccccc3C2)cc1	10%[1.84 µM]	3%	-1%	-2%	nt	-6%
Cc1ccc(NC(=O)c2ccc3c(c2)OCCO3)cc1S(=O)(=O)Nc1cccc(Cl)c1	16%	-4%	13%	4%	nt	17µM*
O=C(c1cc(-c2ccc(Br)cc2)nc2ccccc12)N1CCN(c2ccccc2O)CC1	22%	-1%	17%	0%	nt	?
COc1ccc2c(CNCc3cccs3)c(C(=O)O)n(Cc3ccc(F)cc3Cl)c2c1	nt	nt	nt	nt	nt	-7%
N/C(=N\OC(=O)COc1ccc2ccccc2c1)c1ccncc1	2%	-3%	-4%	-2%	nt	?
CN(C(=O)c1ccco1)c1nc2c(s1)CCCC2	0.89µM*	?	0.71µM*	-12%	14µM*	2.4µM*
COc1ccc(NC(=O)N/C=C/c2ccccc2)cc1	3.5µM*	?	2µM*	-4%	16µM*	?
COc1cc2c(cc1OC)C(C)N(C(=O)c1cc(C)on1)CC2 (configuration not stated)	-15%	?	-8%	-10%	nt	3%
Cc1ccc(-c2cc(C(=O)NCc3ccc4c(c3)OCO4)[nH]n2)c(O)c1C	-1%	-1%	-1%	3%	-12%	19µM*
CCN(C(=O)Cn1c(SCC(=O)Nc2ccc(OC)cc2)nc2ccccc21)c1cccc(C)c1	nt	nt	nt	nt	nt	1%
O=c1c2ccccc2nnn1-c1ccccc1	nt	nt	nt	2%	nt	nt
COc1ccc(C(=O)ON=C2CCN(c3ccc([N+](=O)[O-])cc3)CC2)cc1	17%	-2%	9%	nt	-2%	?
c1ccc2c(c1)Nc1nccnc1S2	20%	?	10%	6%	?	24µM*
Cc1ccc(C)c(S(=O)(=O)N(C)c2ccc(OC(=O)C3CCN(C(=O)Nc4ccccc4)CC3)cc2)c1	nt	nt	nt	-1%	nt	nt
CCN1CCN(CC(=O)Nc2sc3c(c2C#N)CCC(C)C3)CC1 (configuration not stated)	1%	0%	-2%	-9%	-6%	2%
COc1ccc(-c2cn(CC3CCCCC3)nn2)cc1	2.8µM*	?	4µM*	-3%	nt	?
Cn1c(C(C#N)C(=O)c2ccco2)nc2ccccc21 (configuration not stated)	7%	16%	-1%	14%	29%	17µM*
CC1=NOC(=O)/C1=C\c1ccc(-c2cc(Cl)ccc2Cl)o1	0%	-39%	-16%	-2%	22%	?
COc1cc2cc(CCCOC(=O)c3ccc(C(F)(F)F)cc3)oc(=O)c2cc1OC	1%	4%	-2%	-8%	nt	4%
CCOC(=O)c1sc(=NC(=O)c2ccco2)n(C)c1C	?	4%	-12%	-3%	14µM*	15µM*
CCOc1ccc(NC(=O)Cn2c(=O)c(CNc3ccc(CC)cc3)cc3cc4c(cc32)OCO4)cc1	nt	nt	nt	nt	nt	4%
Cc1cccc(NC(=O)C2CCCN(S(=O)(=O)c3c(C)[nH]c(=O)[nH]c3=O)C2)c1C (configuration not stated)	nt	nt	nt	nt	4%	-6%
CCC(CC)C(=O)NCCc1cc2ccc(C)cc2[nH]c1=O	-2%	0%	-1%	1%	-14%	0%
COc1ccc(Oc2ccc(C(F)(F)F)cc2N)cc1	?	11%	17%	-5%	nt	17µM*
O=C(c1ccc(-c2nnc(-c3ccccc3)o2)cc1)N1CCCCCC1	0.56µM*	?	1.4µM*	3%	nt	4.8µM*
O=C(c1ccc2c(c1)OCO2)n1nnc2ccccc21	1%	-1%	-3%	nt	-8%	6.7µM*

Screens deposited in PubChem BioAssay by National Center for Advancing Translational Sciences (NCATS).
